Compound activity deposited in PubChem BioAssay by Broad Institute.
This is a sample that favours compounds with a hit; in the whole collection about 6.7% have one here.
C diff growth: C. difficile growth inhibition | Clostridium difficile clinical isolate growth, OD600, 24 h; hits give low values | growth activity, negative = inhibition, % at 16 µg/mL (by protocol) | 86,000 tested, 0.25% active;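 active = mean growth activity at or below -80% and every replicate also at or below -80%; inconclusive = mean at or below -80% but some replicate above -80%; inactive = mean growth activity above -80%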;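 also: 0% = DMSO wells and -100% = levofloxacin 16 µg/mL wells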
Pf Dd2 growth: inhibitors of Plasmodium falciparum Dd2 growth. P. falciparum Dd2 growth, SYBR Green, 72 h; hits give low values. activity change, % at 10 µM. 94,000 tested, 2.3% active. AID 1159554; in the data active = activity change below about -80%; inconclusive = no clear call, values can overlap the other calls
T cruzi growth-1: inhibitors of T. cruzi proliferation. 77,000 tested, 5.9% active. inhibition, % at 8.34 µM. T. cruzi beta-gal in NIH3T3, GalScreen luminescence, 90 h;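 active = mean inhibition above about 93%, with at least 55% of replicates each passing it, limit read from the data, passing the limit was not always enough; inconclusive = only one of those two conditions holds; inactive = neither condition holds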
T cruzi growth-2: Trypanosoma cruzi proliferation inhibition; shares compounds with T cruzi growth-1; 5,600 tested, 72% active; inhibition, % at 8.35 µM; T. cruzi beta-gal in NIH3T3, GalScreen luminescence, 90 h;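 active = mean replicate inhibition above about 95% and at least 55% of replicates individually reaching it, limit read from the data; inconclusive = only one of the two criteria is met; inactive = neither criterion is met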
T cruzi growth-3: inhibitors of T. cruzi proliferation; T. cruzi beta-gal in NIH3T3, GalScreen luminescence, 90 h; 5,600 tested, 21% active; shares compounds with T cruzi growth-1; AID 651740; inhibition, % at 2.09 µM;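 active = mean inhibition above about 95%, with at least 55% of replicates also reaching it, limit read from the data; inconclusive = meets just one of the two conditions; inactive = meets neither condition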;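 also: plate controls were neutral control median for no effect and positive control median for full effect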
3T3 cytotox: NIH/3T3 (mouse) viability loss. shares compounds with T cruzi growth-1. NIH/3T3 viability, CellTiter-Glo ATP luminescence, 90 h. cytotoxicity (signal decrease), % at 8.35 µM. 5,600 tested, 14% active. AID 651742;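 active = mean signal decrease across replicates above about 35% based on untreated-well scatter, with enough replicates individually passing, limit read from the data; inconclusive = no rule stated though some were filed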;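 also: 0% = median of neutral control wells and 100% = median of positive control wells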
3T3 cytotox 2: cytotoxicity in mouse NIH/3T3 fibroblasts. shares compounds with T cruzi growth-1. NIH/3T3 viability, CellTiter-Glo ATP luminescence, 90 h. 5,600 tested, 56% active. inhibition, % at 24.9 µM;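 active = mean loss of cell viability signal at or above a set limit, and enough replicates individually reaching it; inconclusive = meets only the mean limit or only the replicate share; inactive = meets neither condition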;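 also: 0% = median of neutral control wells and 100% = median of positive control wells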
Active calls of the source: *; u = inconclusive; x = not tested or not shown.

SMILES | C diff growth | Pf Dd2 growth | T cruzi growth-1 | T cruzi growth-2 | T cruzi growth-3 | 3T3 cytotox | 3T3 cytotox 2
C[C@H]1CN([C@@H](C)CO)C(=O)c2cccc(NS(=O)(=O)c3ccccc3)c2O[C@H]1CN(C)C(=O)Nc1ccc2c(c1)OCO2 | 1 | -19 | 6 | x | x | x | x
Cc1ccc(S(=O)(=O)Nc2ccc3c(c2)C(=O)N([C@H](C)CO)C[C@H](C)[C@@H](CN(C)S(=O)(=O)c2ccccc2)OCCCC[C@H](C)O3)cc1 | -3 | -53 | 59 | x | x | x | x
CCCC#Cc1ccc2c(c1)O[C@H](CN(C)Cc1cncnc1)[C@H](C)CN([C@@H](C)CO)S2(=O)=O | 2 | -2 | 40 | x | x | x | x
O=C(N[C@@H]1CC[C@@H](CCNC(=O)C2CCCC2)O[C@H]1CO)c1ccncc1 | -1 | -3 | x | x | x | x | x
COc1cccc(CN(C)C[C@H]2OCc3ccccc3-c3ccccc3C(=O)N([C@@H](C)CO)C[C@H]2C)c1 | 6 | -48 | u | 87 | 11 | 6 | -10
CCCC#Cc1ccc2c(c1)O[C@@H](CN(C)Cc1ccc3c(c1)OCO3)[C@H](C)CN([C@@H](C)CO)S2(=O)=O | 15 | x | u | 98* | 108* | 51* | 104*
CCCC#Cc1cnc2c(c1)C(=O)N([C@@H](C)CO)C[C@H](C)[C@@H](CN(C)C(=O)Nc1ccccc1F)O2 | -13 | -43 | -2 | x | x | x | x
Cc1ccc(S(=O)(=O)N(C)C[C@H]2OCCCC[C@@H](C)Oc3ccc(NS(=O)(=O)c4cccs4)cc3C(=O)N([C@@H](C)CO)C[C@H]2C)cc1 | x | -49 | 103* | 112* | 63 | -10 | -18
C[C@H](CO)N1C[C@H](C)[C@@H](CN(C)CC2CCOCC2)Oc2cc(C#Cc3ccccc3F)ccc2S1(=O)=O | 13 | -65 | 122* | 99* | 103* | -25 | 43*
COc1ccc2c3c([nH]c2c1)[C@H](CO)N(C(=O)C1CCCC1)CC31CN(S(C)(=O)=O)C1 | 1 | 30 | x | x | x | x | x
COc1ccc(CN(C)C[C@@H]2Oc3ccc(NS(=O)(=O)c4ccc(C)cc4)cc3CC(=O)N([C@@H](C)CO)C[C@H]2C)cc1 | -5 | -7 | x | x | x | x | x
COc1ccc2c3c([nH]c2c1)[C@@H](CO)N(C(=O)c1ccccc1)CC31CN(C)C1 | -9 | -17 | x | x | x | x | x
C[C@H]1CN([C@@H](C)CO)S(=O)(=O)c2ccc(-c3ccncc3)cc2O[C@@H]1CN(C)C(=O)Nc1ccc(C(F)(F)F)cc1 | 1 | -63 | 102* | 104* | 85 | 29 | 79*
CC(C)NC(=O)Nc1ccc2c(c1)C(=O)N([C@H](C)CO)C[C@@H](C)[C@@H](CN(C)Cc1ccc3c(c1)OCO3)OCCCC[C@@H](C)O2 | 1 | -48 | -3 | x | x | x | x
C[C@@H]1CN([C@@H](C)CO)C(=O)c2ccccc2-c2ccccc2CO[C@@H]1CN(C)Cc1ccncc1 | 2 | -10 | u | 38 | -30 | 11 | u
COCC#Cc1ccc([C@H]2[C@@H](CO)N3CCCCN(C(=O)CN(C)C)C[C@H]23)cc1 | 2 | 29 | 121* | 50 | 35 | -24 | -4
Cc1noc(C)c1NC(=O)Nc1ccc2c(c1)C(=O)N([C@@H](C)CO)C[C@H](C)[C@H](CN(C)S(=O)(=O)c1ccc(F)cc1)OCCCC[C@@H](C)O2 | 8 | -31 | -2 | x | x | x | x
C[C@@H]1CN([C@@H](C)CO)C(=O)c2cc(NC(=O)c3ccncc3)ccc2O[C@@H](C)CCCCO[C@H]1CN(C)Cc1ccccc1 | -5 | -28 | 68 | x | x | x | x
C[C@@H]1CN([C@H](C)CO)C(=O)c2cc(C#Cc3ccccc3F)cnc2O[C@H]1CN(C)C(=O)C1CCC1 | 0 | -59 | 95 | x | x | x | x
O=C(Nc1cccc(F)c1)N1CCCCN2[C@H](CO)[C@@H](c3ccc(C#CC4CC4)cc3)[C@H]2C1 | 43 | -36 | 112* | 107* | 80 | 26 | 104*
C[C@@H]1CCCCO[C@H](CN(C)C(=O)NC2CCCCC2)[C@@H](C)CN([C@H](C)CO)C(=O)c2cc(NC(=O)Nc3cccc4ccccc34)ccc2O1 | -5 | -35 | 104* | 109* | 30 | -21 | -15
CCNC(=O)C[C@@H]1CC[C@@H]2[C@H](COc3ccc(NC(=O)Nc4ccc(Cl)cc4)cc3C(=O)N2C)O1 | 2 | -47 | 18 | x | x | x | x
C/C=C/c1ccc2c(c1)O[C@H](CN(C)Cc1ccccn1)[C@@H](C)CN([C@@H](C)CO)S2(=O)=O | -7 | 18 | x | x | x | x | x
CCCC#Cc1cnc2c(c1)C(=O)N([C@H](C)CO)C[C@@H](C)[C@@H](CN(C)C(=O)Nc1cc(F)ccc1F)O2 | 4 | -54 | 14 | x | x | x | x
O=C([C@@H]1[C@@H](CO)[C@@H]2Cn3c(ccc(-c4ccccc4F)c3=O)[C@H]1N2C(=O)C1CC1)N1CCOCC1 | 4 | 6 | 33 | x | x | x | x
SMILES | C diff growth | Pf Dd2 growth | T cruzi growth-1 | T cruzi growth-2 | T cruzi growth-3 | 3T3 cytotox | 3T3 cytotox 2
C[C@@H]1CN([C@H](C)CO)S(=O)(=O)c2ccc(C3=CCCC3)cc2O[C@H]1CN(C)C(=O)Cc1ccncc1 | 0 | -19 | 73 | x | x | x | x
C[C@H]1CN([C@@H](C)CO)C(=O)c2cc(C3=CCCCC3)cnc2O[C@@H]1CN(C)C(=O)Cc1ccncc1 | x | 12 | x | x | x | x | x
C[C@@H]1CCCCO[C@@H](CN(C)C(=O)C2CCCCC2)[C@H](C)CN([C@H](C)CO)C(=O)c2cc(NC(=O)Nc3cccc4ccccc34)ccc2O1 | -5 | -41 | u | 110* | 105* | -40 | -22
COc1ccc(NC(=O)Nc2ccc3c(c2)C(=O)N([C@@H](C)CO)C[C@H](C)[C@H](CN(C)C)OCCCC[C@H](C)O3)cc1 | 0 | -26 | 96* | 64 | -39 | -10 | 4
C[C@H]1CCCCO[C@@H](CN(C)Cc2ccc(C(=O)O)cc2)[C@@H](C)CN([C@@H](C)CO)C(=O)c2cc(NC(=O)C3CCCCC3)ccc2O1 | -2 | 10 | -18 | x | x | x | x
C[C@H]1CCCCO[C@H](CN(C)C(=O)Nc2ccc3c(c2)OCO3)[C@@H](C)CN([C@@H](C)CO)C(=O)c2cc(NS(C)(=O)=O)ccc2O1 | 3 | 10 | -29 | x | x | x | x
CCCN1C[C@H](C)[C@@H](OC)CN(C)C(=O)c2cc(NC(=O)Nc3cccc(OC)c3)ccc2OC[C@H]1C | x | x | 21 | x | x | x | x
COc1ccccc1NC(=O)N1CCCCN2[C@H](C1)[C@H](c1ccc(C#Cc3ccccc3)cc1)[C@@H]2CO | 4 | -25 | 114* | 104* | 80 | 27 | 30*
C[C@H](CO)N1C[C@H](C)[C@@H](CN(C)Cc2cccnc2)Oc2cc(C3=CCCCC3)ccc2S1(=O)=O | -7 | -60 | x | x | x | x | x
Cc1noc(C)c1S(=O)(=O)Nc1ccc2c(c1)CC(=O)N([C@H](C)CO)C[C@@H](C)[C@H](CN(C)Cc1ccc(Cl)c(Cl)c1)O2 | 88 | 0 | 67 | x | x | x | x
Cc1cccc(-c2ccc([C@@H]3[C@@H](CO)N4CCCCN(S(=O)(=O)c5ccccc5C)C[C@H]34)cc2)c1 | -3 | -39 | 81 | x | x | x | x
N#C[C@H]1[C@@H](c2ccccc2)[C@H](CO)N1S(=O)(=O)c1cccc(F)c1 | 5 | 0 | -11 | x | x | x | x
C[C@H]1CCCCO[C@H](CN(C)C(=O)Cc2ccccc2)[C@@H](C)CN([C@@H](C)CO)C(=O)c2cc(NC(=O)Nc3ccc(F)cc3)ccc2O1 | -4 | -51 | 101* | 106* | -42 | -16 | 20
CCNC(=O)C[C@H]1CC[C@H]2[C@@H](COC[C@H](O)CN2C(=O)c2cc(Cl)cc(Cl)c2)O1 | 6 | 16 | x | x | x | x | x
